PubChem BioAssay (NCI)
About 79,000 compounds went through this panel and 15% of them were active in at least one assay; those are over-represented in the sample as a whole. Calls of active or inactive are those of the source. Cut-off read from the data, not from the text of the source: active = growth inhibition above about 70%; inactive = the rest.

Assays:
[1] = NCI Yeast Anticancer Drug Screen. Data for the rad52 strain (AID 147);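 note: 0% = growth of vehicle-treated control cultures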; details: S. cerevisiae rad52 mutant growth inhibition, active compounds read high
In short: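 Genetically altered yeast (DNA damage repair defect) treated with compound; inhibition calculated relative to vehicle.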

[2] = NCI Yeast Anticancer Drug Screen. Data for the wt1 strain (AID 149);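 note: 0% = growth of vehicle-treated wt1 cultures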; details: S. cerevisiae wt1 strain (SPY 50644) growth inhibition, active compounds read high
In short: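 wt1 yeast, compound-treated; % growth inhibition vs vehicle control.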

[3] = NCI Yeast Anticancer Drug Screen. Data for the rad50EPP+ strain (AID 151);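 note: 0% = growth of vehicle-treated control cultures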; details: S. cerevisiae rad50 mutant strain, active compounds read high
In short: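 Strain rad50EPP+; compound exposure; % growth inhibition vs vehicle.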

[4] = NCI Yeast Anticancer Drug Screen. Data for the mgt1 strain (AID 153); details: S. cerevisiae mgt1 mutant growth inhibition, active compounds read high
In short: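 Read-out: yeast growth inhibition vs vehicle control. Strain mgt1, drawn from a panel altered in DNA damage repair or cell cycle control.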

[5] = NCI Yeast Anticancer Drug Screen. Data for the rad50 strain (AID 155);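 note: 0% = growth of vehicle-only cultures of the same strain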; details: S. cerevisiae rad50 strain growth inhibition, active compounds read high
In short: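 Genetically altered yeast (DNA repair pathway); compound treatment; growth inhibition vs vehicle ctrl.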

[6] = NCI Yeast Anticancer Drug Screen. Data for the mec2-1 strain (AID 157); details: S. cerevisiae mec2-1 strain, active compounds read high
In short: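 Cells of the genetically defined mec2-1 yeast strain are incubated with test compound. Inhibition of growth is calculated against vehicle-treated controls.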

[7] = NCI Yeast Anticancer Drug Screen. Data for the rad14 strain (AID 159);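 note: 0% = growth of vehicle-treated control cultures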; details: S. cerevisiae rad14 strain growth inhibition, active compounds read high
In short: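 Test compounds were applied to a repair-deficient yeast strain. Its growth was then compared with that of cultures given vehicle alone, and inhibition was expressed relative to those controls.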

[8] = NCI Yeast Anticancer Drug Screen. Data for the sgs1 mgt1 strain (AID 161);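 note: 0% = growth of cultures given vehicle only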; details: S. cerevisiae sgs1 mgt1 strain, active compounds read high
In short: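 Read-out: growth inhibition vs vehicle controls. Cells: mutant yeast strain deficient in DNA damage repair.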

[9] = NCI Yeast Anticancer Drug Screen. Data for the CLN2oe strain (AID 163);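 note: 0% = growth of vehicle-only control cultures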; details: S. cerevisiae CLN2oe strain, active compounds read high
In short: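 Strain altered in cell-cycle control, incubated with compound; growth compared to solvent-treated controls.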

[10] = NCI Yeast Anticancer Drug Screen. Data for the cln2 rad14 strain (AID 165);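 note: 0% = growth equal to vehicle treated cultures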; details: S. cerevisiae cln2 rad14 strain, active compounds read high
In short: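 The screen exposed genetically defined yeast (cln2 rad14) to test compounds and scored growth inhibition relative to vehicle-treated controls.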

[11] = NCI Yeast Anticancer Drug Screen. Data for the bub3 strain (AID 167); details: S. cerevisiae bub3 mutant strain, active compounds read high
In short: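 Yeast carrying a defined mutation is treated with each compound, and growth is compared with that of vehicle-exposed cells to give inhibition.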

[12] = NCI Yeast Anticancer Drug Screen. Data for the wt2 strain (AID 169);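 note: 0% = growth of vehicle-treated yeast cultures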; details: S. cerevisiae wt2 strain growth inhibition, active compounds read high
In short: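 Steps: yeast strain treated with compound; growth recorded; inhibition calculated relative to cultures given vehicle alone.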

[13] = NCI Yeast Anticancer Drug Screen. Data for the mlh1 strain (AID 171);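 note: 0% = growth of vehicle-treated control cultures of the same strain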; details: S. cerevisiae mlh1 strain growth inhibition, active compounds read high
In short: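 Yeast screen: mutant strain plus compound, growth scored against vehicle control wells.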

[14] = NCI Yeast Anticancer Drug Screen. Data for the sgs1 strain (AID 173);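 note: 0% = growth of vehicle-only control cultures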; details: S. cerevisiae sgs1 mutant, active compounds read high
In short: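 Inhibition of yeast growth served as the measure. The mutant strain was treated with each compound, and growth was normalised to cultures receiving vehicle alone.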

[15] = NCI Yeast Anticancer Drug Screen. Data for the mlh1 rad18 strain (AID 175); details: S. cerevisiae mlh1 rad18 strain growth inhibition, active compounds read high
In short: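 Compound-treated yeast growth, normalised to vehicle controls. Strain bears defined DNA repair mutations.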

[16] = NCI Yeast Anticancer Drug Screen. Data for the rad18 strain (AID 177); details: S. cerevisiae rad18 mutant growth inhibition, active compounds read high
In short: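 Inhibition values reflect reduced yeast growth compared with vehicle-treated controls, using a strain engineered with a DNA damage repair defect.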

[17] = at 5.0 µM (retest, dose inferred, filed as 0.5)
[18] = at 50.0 µM (retest, dose inferred, filed as 5.0)

Measured: growth inhibition

N#Cc1nc(Nc2ccc(Cl)cc2)sc1N
inactive: [1]; at 1.2 µM -33% | [1]; at 3.7 µM -29% | [1]; at 11.0 µM -25% | [1]; at 33.0 µM 32% | [2]; at 1.2 µM -6% | [2]; at 3.7 µM -4% | [2]; at 11.0 µM -16% | [2]; at 33.0 µM 41% | [3]; at 1.2 µM -36% | [3]; at 3.7 µM -27% | [3]; at 11.0 µM -17% | [3]; at 33.0 µM -1% | [3]; at 100.0 µM 36% | [4]; at 1.2 µM -6% | [4]; at 3.7 µM -10% | [4]; at 11.0 µM 1% | [5]; at 1.2 µM -4% | [5]; at 3.7 µM -9% | [5]; [17] 18% | [5]; at 11.0 µM -1% | [5]; at 33.0 µM 27% | [5]; [18] -8% | [5]; at 100.0 µM 61% | [6]; at 1.2 µM -37% | [6]; at 3.7 µM -8% | [6]; [17] 8% | [6]; at 11.0 µM -15% | [6]; at 33.0 µM 19% | [6]; [18] 53% | [6]; at 50.0 µM 36.1% | [6]; at 100.0 µM 42% | [7]; at 1.2 µM -31% | [7]; at 3.7 µM -19% | [7]; at 11.0 µM -16% | [7]; at 33.0 µM 34% | [8]; [17] 9% | [8]; [18] 30% | [9]; at 1.2 µM 25% | [9]; at 3.7 µM 20% | [9]; at 11.0 µM 27% | [9]; at 33.0 µM 58% | [9]; at 100.0 µM 44% | [10]; [17] 39% | [11]; at 1.2 µM 18% | [11]; at 3.7 µM 23% | [11]; [17] 10% | [11]; at 11.0 µM 17% | [11]; at 33.0 µM 32% | [12]; at 1.2 µM -20% | [12]; at 3.7 µM -36% | [12]; at 11.0 µM -20% | [13]; at 1.2 µM 1% | [13]; at 3.7 µM 27% | [13]; at 11.0 µM 21% | [13]; at 33.0 µM 64% | [14]; at 1.2 µM -20% | [14]; at 3.7 µM -13% | [14]; at 11.0 µM -2% | [14]; at 33.0 µM -1% | [14]; at 100.0 µM 40% | [15]; [17] -29% | [15]; [18] -24% | [15]; at 50.0 µM 49.9% | [16]; at 1.2 µM -17% | [16]; at 3.7 µM -17% | [16]; at 11.0 µM -3% | [16]; at 33.0 µM 44%
active: [1]; at 100.0 µM 80% | [2]; at 100.0 µM 73% | [4]; at 33.0 µM 80% | [4]; at 100.0 µM 94% | [5]; at 50.0 µM 89.2% | [7]; at 100.0 µM 91% | [8]; at 50.0 µM 76.2% | [10]; [18] 92% | [10]; at 50.0 µM 84.6% | [11]; [18] 70% | [11]; at 50.0 µM 86% | [11]; at 100.0 µM 94% | [12]; at 33.0 µM 81% | [12]; at 100.0 µM 84% | [13]; at 100.0 µM 94% | [16]; at 100.0 µM 91%
